# Screening results (PubChem BioAssay)
# Shown are actives, neighbours in structure and some others; about 2.5% of the full set was active somewhere.
# FXN GAA850 act – frataxin GAA850 promoter activation; HEK293 lucGAA850 FXN promoter luciferase reporter, 24 h; percent of 10 µM SAHA response; activation, % at 6 µM; 0.56% of 360,000 active;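 active = activation above the average of all compounds screened plus 3 SD, cutoff fixed separately per campaign, cut at about 7.5% in these data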;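 also: 0% = DMSO wells and 100% = 10 µM SAHA wells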
# CFTR F508del cor – correctors of CFTR F508del function in bronchial epithelial cells; CFBE cells, YFP halide quenching; stimulated with forskolin plus potentiator P3; % fluorescence drop versus neutral controls; activity (quench increase), % at 7.58 µM; 0.36% of 350,000 active;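 active = mean added fluorescence quench of at least 8% versus neutral control, with both replicates also reaching 8%; inconclusive = only one of the mean or replicate conditions met; inactive = mean below 8% and not both replicates reaching 8%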;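 also: cells transiently co-express mutant CFTR-F508del with the halide-sensitive YFP; corrector assay measuring rescue of mutant channel to the surface after 24 h compound exposure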
# EWS-Fli inh – inhibitors of EWS/Fli oncoprotein transcriptional activity; A673 NR0B1-luciferase reporter, viability-normalised; inhibition, % at 12.6 µM; 0.67% of 350,000 active; AID 651661;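 active = mean inhibition of at least 50% after viability correction, with every replicate also passing that limit; inconclusive = mean reaches 50% but only one of two replicates passes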;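 also: firefly luciferase signal divided by Alamar Blue viability fluorescence both relative to DMSO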
# Env fusion inh – HIV envelope-mediated fusion inhibition. HeLa-JRFL Env/CEM21 cell fusion, luciferase. inhibition, % at 12.3 µM. 1.1% of 360,000 active. AID 651610;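 active = mean replicate inhibition score of at least 50 and every replicate individually at or above 50; inconclusive = only one of the two criteria met; inactive = mean below 50 and not all replicates reaching 50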;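 also: 0% = plate neutral controls and 100% = maraviroc near 300 nM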
# PAX8 inh HTS – PAX8 transcriptional activity inhibition. RMG-I TPO-luciferase reporter, SteadyGlo, 24 h. inhibition, % at 12.6 µM. 1.2% of 360,000 active. AID 652154;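 active = mean replicate inhibition at least 60% with every replicate also reaching 60%; inconclusive = only one of the two criteria is met; inactive = mean below 60% and not all replicates reaching 60%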;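 also: luciferase light reporting Pax8 driven TPO promoter activity; plate controls were median of neutral control wells for no effect and mitoxantrone controls for full effect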
# * = called active by the depositor; ? = inconclusive; / = not tested or not shown; [ ] = dose if it differs, or a comment.
SMILES,FXN GAA850 act,CFTR F508del cor,EWS-Fli inh,Env fusion inh,PAX8 inh HTS
COc1ccc(OC)c(NC(=O)COc2ccc3c(c2)CCC3)c1,-1,-7,-6,70*,-4
COc1ccccc1S(=O)(=O)N1CC[C@@H]2[C@H]1c1cc(-c3ccccc3)ccc1N(C)[C@H]2CO,/,0,6,/,-1
O=C(Nc1ccccc1)c1nc[nH]c1C(=O)NCCCNC(=O)c1[nH]cnc1C(=O)Nc1ccccc1,1,0,5,18,3
O=C(C[C@H]1CC[C@@H]2[C@H](COC[C@@H](O)CN2CC2CCCC2)O1)NCC1CC1,/,0,-9,/,/
COc1ccc2c3c([nH]c2c1)[C@@H](CO)N(Cc1cccc(Cl)c1)CC31CN(C(C)=O)C1,/,3,20,/,-23
COCC#Cc1cnc2c(c1)C(=O)N([C@H](C)CO)C[C@H](C)[C@@H](CN(C)C(=O)NC1CCCC1)O2,/,-2,-2,13[16.7 µM],/
Cc1ccc(S(=O)(=O)N(C)C[C@@H]2Oc3c(NC(=O)c4nc5ccccc5s4)cccc3C(=O)N([C@@H](C)CO)C[C@@H]2C)cc1,/,2,4,/,/
O=C(C[C@H]1C[C@@H]2c3cc(NC(=O)Nc4ccc(C(F)(F)F)cc4)ccc3O[C@@H]2[C@@H](CO)O1)NCc1ccc(Cl)cc1,/,-4,21,11[16.7 µM],89*
C[C@H]1CCCCO[C@H](CN(C)Cc2ccccc2)[C@@H](C)CN([C@@H](C)CO)C(=O)c2cc(NC(=O)Cc3ccccc3)ccc2O1,/,1,7,13[16.7 µM],-29
CC(C)(C)OC(=O)NCCCCCNC(=O)c1nc[nH]c1C(=O)NCc1ccc(CNC(=O)OC(C)(C)C)cc1,-5,-2,28,30,72*
Cc1ccc(S(=O)(=O)Nc2ccc3c(c2)CC(=O)N([C@H](C)CO)C[C@@H](C)[C@@H](CN(C)S(=O)(=O)c2ccccc2)O3)cc1,/,1,-2,18[16.7 µM],7
Cc1ccc(S(=O)(=O)Nc2ccc3c(c2)CC(=O)N([C@@H](C)CO)C[C@H](C)[C@H](CN(C)S(=O)(=O)c2ccccc2)O3)cc1,/,0,-1,67*[16.7 µM],-5
O=C(C[C@H]1CC[C@@H](NC(=O)C2CC2)[C@H](CO)O1)Nc1ccccc1,/,-2,/,/,/
COc1ccc2c3c([nH]c2c1)[C@H](CO)N(C(=O)c1cccnc1)CC31CN(Cc2cccnc2)C1,/,0,-23,-8[16.7 µM],/
CC(=O)C1=C(C)N(Cc2ccc(F)cc2)C(=S)NC1c1cccc(Cl)c1 (stereo not drawn),/,3,0,12,8
CCOc1ccc(S(=O)(=O)N2CCN=C2c2ccccc2)cc1,-2,0,55*,/,/
CN(C)CCCNC(=O)C[C@H]1C[C@H](C(=O)N2CCCCC2)[C@@]2(CCc3ccccc3)c3[nH]c4ccc(Cl)cc4c3CCN2C1=O,-3,2,63*,-18,-5
C=CCNC(=O)[C@H]1[C@@H]2C(=O)O[C@@H](c3ccccc3)[C@@H](c3ccccc3)N2[C@@H](c2ccc(OCCO)cc2)[C@]12C(=O)Nc1ccc(C#CCC(C(=O)OC)C(=O)OC)cc12,/,-3,50,-2[16.7 µM],12
N#C[C@H]1[C@H](c2ccccc2C2=CCCCC2)[C@@H](CO)N1C(=O)NC1CCCCC1,/,0,3,/,/
COc1cccc(C#Cc2ccc([C@@H]3[C@@H](CO)N4C(=O)CN(C(C)=O)C[C@@H]34)cc2)c1,/,2,/,/,/
CN1c2ccc(-c3cccc(C#N)c3)cc2[C@H]2[C@H](CCN2S(=O)(=O)c2ccccc2F)[C@H]1CO,/,1,22,/,102*
NC(N)=N/N=C/c1ccc(Br)cc1,-2,6,56*,7,-15
Clc1cccc(-c2nc3nc4ccccc4nc3n2Cc2ccccc2)c1,-1,0,1,/,85*
C[C@@H]1CN([C@@H](C)CO)C(=O)Cc2cc(NC(=O)Cc3cn(C)c4ccccc34)ccc2O[C@H]1CN(C)C(=O)Nc1ccc2c(c1)OCO2,/,-2,-1,-1[16.7 µM],-9
O=C([C@H]1O[C@@H](n2ccc(=O)[nH]c2=O)[C@H](O)[C@@H]1O)N1CCN(Cc2ccccn2)CC1,/,1,2,57*,-13
SMILES,FXN GAA850 act,CFTR F508del cor,EWS-Fli inh,Env fusion inh,PAX8 inh HTS
CC(=O)Nc1ccc(C(=O)CSc2cc(C)c3cccc(C)c3n2)cc1,-1,3,-3,/,123*
Cc1c(NC(=O)c2cc3c(s2)-c2ccccc2OC3)cccc1[N+](=O)[O-],1,/,/,87*,3
Cc1ccc(C2=NNC(=Nc3ccc(F)cc3)SC2)cc1,3,-1,-53,-21,12
COc1ccc2c3c([nH]c2c1)[C@H](CO)N(C(=O)c1cnccn1)CC31CCN(S(C)(=O)=O)CC1,/,1,-1,/,/
COc1cccc2c1C(=N)c1c(O)c3c(c(O)c1C2=O)CC(O)(C(C)=O)CC3OC1CC(N)C(O)C(C)O1 (stereo not drawn),-9,/,/,/,/
CC(=O)C(C(c1ccccc1)c1c[nH]c2ccccc12)[N+](=O)[O-] (stereo not drawn),-3,/,51*,-21,22
COc1ccc(NC(=O)Nc2ccc3c(c2)C(=O)N([C@@H](C)CO)C[C@H](C)[C@H](CN(C)S(=O)(=O)c2ccc(OC)cc2)O3)cc1,/,0,20,83*[16.7 µM],13
O=C([C@@H]1[C@@H](CO)[C@@H]2Cn3c(cccc3=O)[C@H]1N2C(=O)c1ccc(F)cc1)N1CCCCC1,/,-1,2,/,-5
Cc1ccc(-n2c(C)c([N+](=O)[O-])c3ccc(O)c(CN(C)C)c32)cc1,-7,/,/,62*,-10
COC(=O)Cn1c(=O)c(C(=O)CCl)c(N)n(Cc2ccccc2)c1=O,-7,-4,?,9,63*
C/C=C/c1cnc2c(c1)C(=O)N([C@@H](C)CO)C[C@H](C)[C@H](CN(C)C(=O)Nc1ccc(OC)cc1)O2,/,-3,-7,8[16.7 µM],/
CC(=O)N1CCc2cc(S(=O)(=O)N3c4ccccc4CC3C)ccc21 (stereo not drawn),-1,10*,48,/,/
Cc1ccc(S(=O)(=O)c2ncccc2N)cc1,1,1,-16,5,7
O=C(Cc1nnc(NC(=O)c2ccccc2)s1)N/N=C/c1cccc(O)c1,0,0,0,-36,-23
CNC[C@H]1Oc2c(NC(=O)Nc3ccc(C(F)(F)F)cc3)cccc2C(=O)N([C@@H](C)CO)C[C@H]1C,/,-4,22,63*[16.7 µM],-26
O=C(O)c1ccc(/C=C2/SC(=S)N(Cc3ccccc3)C2=O)cc1,-2,0,-9,1,-14
Cc1ccccc1Cn1ccc(-c2ccc3c(c2)OCO3)n1,1,/,/,-30,/
Cc1cc(C)c2nc(C(F)(F)F)nc(N3CCN(C(=O)c4ccco4)CC3)c2c1,-4,/,/,73*,25
O=C(c1ccc2c(c1)OCO2)N(Cc1cccs1)C1(C(=O)NC2CCCCC2)CCCCC1,3,/,/,103*,/
